From PubChem
Shn3 inh set2: reduction of Shn3 3'UTR firefly luciferase signal, primary screen, Schnurri-3 inhibitor project, cell-based, Clone20 osteoblasts, set 2; Clone20 osteoblast Shn3 3'UTR firefly luciferase, 24 h; inhibition, % at 12.5 µM; 0.52% of 360,000 active;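 active = mean inhibition of at least 75% with every replicate also reaching 75%; inconclusive = mean inhibition at least 75% but some replicate below; inactive = mean inhibition below 75%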;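 note: 0% = median of neutral control wells and 100% = pilot-screen positive control compound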
KKLEB cytotox: cytotoxicity in KKLEB CF airway cells, primary screen, cytotoxicity control for CF NF-kB inhibitor project, cell-based, uHTS, fluorescence assay plates. KKLEB CF airway cells viability, ATPlite luminescence, overnight; active compounds read low; cells stimulated with P. aeruginosa culture filtrate. activity change (cytotoxicity), % at 5 µM. 0.36% of 360,000 active;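 active = corrected activity change at or below -50% at 5 µM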
Peg3 prom inh: Peg3 promoter-driven luciferase inhibitors, primary screen, cell-based, HeLa, luciferase luminescence | AID 588405, 2011 | 1.7% of 360,000 active | HeLa PEG-Prom luciferase reporter, overnight | inhibition, % at 20 µM;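 active = inhibition of at least 50% at 20 µM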
LMP1 NFkB inh: EBV LMP1-driven NF-kappaB luciferase reporter inhibitors, primary screen, cell-based, luminescence, single point | LMP1-induced NF-kappaB luciferase reporter cells | inhibition, % at 12.5 µM | 0.69% of 350,000 active; in the data active = inhibition above about 41%; inconclusive = no clear call, values can overlap the other calls;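 note: 0% = neutral control wells and 100% = reference inhibitor control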
CF NFkB block: inhibitors of PAF-induced NF-kB signaling, primary screen, cell-based, GFP fluorescence, uHTS; KKLEB NF-kB-GFP reporter, GFP fluorescence overnight; inhibition, % at 5 µM; 0.86% of 360,000 active; AID 588850, 2011;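 active = at least 50% inhibition at 5 µM, scaled per plate between neutral and stimulator controls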;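 note: PAF is a Pseudomonas aeruginosa culture filtrate used as stimulus; plate controls were PAF-stimulated DMSO wells for no effect and unstimulated DMSO wells for full effect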
HIF-2a inh: HIF-2a reporter inhibitors, primary screen, luminescence, 786-0 RCC cells. 786-0 RCC cells HIF-2a reporter, luciferase luminescence, overnight. inhibition, % at 18.8 µM. 0.72% of 360,000 active. AID 624352, 2012;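 active = inhibition of the luminescence signal of 40% or more relative to plate controls, in a single-dose primary screen at 18.75 µM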
* marks the source's active call; other numbers are inactive results; u = inconclusive; x = not tested or not shown. Only some compounds are listed: those with a hit (about 2.9% of all), similar ones and a draw of the others.

SMILES	Shn3 inh set2	KKLEB cytotox	Peg3 prom inh	LMP1 NFkB inh	CF NFkB block	HIF-2a inh
COc1ccc(Nc2ccc3c(c2)=NC2(CCCCC2)[N+]=3[O-])cc1	-17	-30	95*	u	64*	-50
COc1ccc(C2=NN(C(=O)c3ccccc3)C(c3ccc(OC)c(OC)c3)C2)c(OC(C)=O)c1 (stereo unspecified)	13	2	-4	-1	-22	2
CO[C@H]1CN(C)C(=O)c2cc(NC(=O)c3cc(C)on3)ccc2OC[C@@H](C)N(C(=O)C2CC2)C[C@H]1C	x	x	x	x	x	-5
C[C@@H]1CN([C@@H](C)CO)C(=O)c2cccc(NC(=O)Nc3ccc4c(c3)OCO4)c2O[C@H]1CN(C)S(=O)(=O)c1cn(C)cn1	-4	9	13	-17	-23	-2
CCNC(=O)N(CC)C[C@H]1N[C@@](Cc2ccccc2)(C(=O)OC)[C@H]2C(=O)N(C)C(=O)[C@@H]12	0	0	-17	65*	-10	2
CCOC(=O)N1CCN(C(=O)COC(=O)c2ccc([N+](=O)[O-])cc2Cl)CC1	-7	9	2	-4	-15	-1
Cc1ccc(NC(=O)c2cc3ccccc3o2)cc1S(=O)(=O)N(C)C	-9	-35	-180	-28	1	-298
COc1ccc(S(=O)(=O)Nc2cc(SCC(=O)O)c(O)c3ccccc23)cc1	13	-21	10	-9	78*	-2
Cc1ccc(Cn2c(=N)n(CC(O)COc3ccccc3)c3ccccc32)cc1 (stereo unspecified)	85	-4	29	12	18	-31
O=C(Oc1c(CN2CCOCC2)cc(Cl)c2cccnc12)c1ccccc1	69	2	42	11	6	17
O=C(NC(CSCc1ccccc1)C(=O)N/N=C/c1ccc(O)cc1O)c1ccc([N+](=O)[O-])cc1 (stereo unspecified)	91*	13	51*	17	10	13
COC(=O)c1cccc2c1-c1ccccc1/C2=N/O	12	-15	12	44*	72*	32
Cc1ccc2c(c1C)-c1c(ccc(C)c1C)C(=O)C2=O	54	-53*	95*	0	86*	66*
CCc1ccc2c(c1)C1(NN=C(c3ccc(C)cc3)S1)C(=O)N2 (stereo unspecified)	-5	-12	48	40	2	89*
COc1cc(C2c3cc4c(cc3OC(NNC(N)=O)C2C)OCO4)cc(OC)c1OC (stereo unspecified)	-8	-29	-19	-2	51*	26
COc1ccc(CN(C(=O)CSc2nnc(-c3ccc(F)cc3)o2)c2ccc(F)cc2)cc1	88*	-1	-9	2	9	-13
Cc1sc(NC(=O)Cn2[nH]c(=O)c3ccccc3c2=O)nc1-c1ccccc1	41	-2	63*	16	16	-33
O=C(Cc1csc(Nc2nc(=S)[nH]c3ccccc23)n1)NCCCN1CCN(c2ccccc2F)CC1	-2	-32	68*	-31	-56	11
CC(C)(C)n1nc2c(c1NC(=O)c1ccc([N+](=O)[O-])cc1)CS(=O)(=O)C2	5	2	-16	4	-19	13
CCn1c(CNS(=O)(=O)c2ccc(Br)cc2)n[nH]c1=S	8	6	2	1	-14	22
COc1ccc(OCc2cc(C(=O)N(Cc3nccn3C)C(C)C)no2)c2ccccc12	-64	1	-272	-26	24	-205
Cc1ccc(S(=O)(=O)n2cc(C=O)c3ccccc32)cc1	x	-4	30	-1	-16	20
O=C(/C=C/c1ccc([N+](=O)[O-])cc1)Nc1ncc([N+](=O)[O-])s1	35	-52*	-29	13	38	-78
CCN1CCN(S(=O)(=O)c2ccc(OC)cc2)CC1	5	0	8	1	15	19
O=C(CCS(=O)(=O)c1ccc(F)cc1)Nc1nccs1	18	8	-11	9	-9	-18
Cc1cc(C(=O)c2ccc(C(C)(C)C)cc2)c(NC(=O)CCl)s1	22	-21	103*	-1	26	10
CCCCNc1c(-c2cccc(-c3cc(C(C)=O)cs3)c2)nc2cc(C)ccn12	9	-10	60*	3	10	-101
Cn1c(=O)cc(SCC(=O)Nc2cccnc2)c2ccccc21	-14	-4	-25	-7	-6	-45
CC(=O)N(C1=C(N2CCOCC2)C(=O)c2ccccc2C1=O)c1ccc(C(=O)O)cc1	x	0	12	3	-4	64*
